Results: the supplement of paper PMC10849652
Of roughly 8,800 targets only a part is listed; those with a hit were picked by preference. About 0.5% of all pairs of compound and target were hits. A number with no mark means an inactive call.

Legend:
Assay in all cases: log2 fold change, soluble protein after heating vs DMSO (PISA); higher = thermal stabilisation; K562 lysate, 10 uM; active = over 0.2 and 3.5 SD of the protein, either way, in both replicates (recomputed)
[1] = compound: CS(=O)(=O)CCNCc1ccc(-c2ccc3ncnc(Nc4ccc(OCc5cccc(F)c5)c(Cl)c4)c3c2)o1 [lapatinib]
How it was run: (§1)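 Log-two fold change in thermal stability relative to solvent controls is reported from duplicates. For each sample, crude K562 extract from dounce-homogenised pellets in PBS pH 7.4 with 1 mM MgCl2, at 1 mg/mL protein, was treated with 10 μM compound for 30 min. Aliquots heated for 3 min across 48°C-58°C were pooled, brought to 0.5% NP-40 at 4°C and cleared at 21,000xg for 90 min. The supernatant was quantified by TMTpro 16plex LC-MS/MS with channel sums equalised.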

[2] = compound: CS(=O)(=O)N1CCN(Cc2cc3nc(-c4cccc5[nH]ncc45)nc(N4CCOCC4)c3s2)CC1 [pictilisib]
How it was run: as §1

[3] = compound: C[C@@H](Oc1cc(-c2cnn(C3CCNCC3)c2)cnc1N)c1c(Cl)ccc(F)c1Cl [crizotinib]
How it was run: as §1

[4] = compound: C[C@H](C1=CC=C(C=C1)C(=O)NC2=C3C=CNC3=NC=C2)N
How it was run: as §1

[5] = compound: C[C@H](Nc1ncnc2nc[nH]c12)c1cc2cccc(Cl)c2c(=O)n1-c1ccccc1 [duvelisib]
How it was run: as §1

[6] = compound: Cc1cc(Nc2cc(CN3CCOCC3)c3nc(C)c(Cc4ccc(Cl)cc4F)n3n2)n[nH]1 [gandotinib]
How it was run: as §1

[7] = compound: Cc1cc(Nc2cc(N3CCN(C)CC3)nc(Sc3ccc(NC(=O)C4CC4)cc3)n2)n[nH]1 [tozasertib]
How it was run: as §1

[8] = compound: Cc1ccc(-n2nc(C(C)(C)C)cc2NC(=O)Nc2ccc(OCCN3CCOCC3)c3ccccc23)cc1 [doramapimod]
How it was run: as §1

[9] = compound: Cc1ccc(NC(=O)c2ccc(CN3CC[C@H](N(C)C)C3)c(C(F)(F)F)c2)cc1Nc1nccc(-c2cncnc2)n1 [bafetinib]
How it was run: as §1

[10] = compound: Cc1cccc(CC(=O)N2CCc3c2ccc(-c2cn(C)c4ncnc(N)c24)c3F)n1
How it was run: as §1

[11] = compound: Cc1cn(-c2cc(NC(=O)c3ccc(C)c(Nc4nccc(-c5cccnc5)n4)c3)cc(C(F)(F)F)c2)cn1 [nilotinib]
How it was run: as §1

[12] = compound: Cc1nc(Nc2n[nH]c3c2CN(C(=O)N[C@H](CN(C)C)c2ccccc2)C3(C)C)c2sccc2n1
How it was run: as §1

[13] = compound: Cc1nc(Nc2ncc(C(=O)Nc3c(C)cccc3Cl)s2)cc(N2CCN(CCO)CC2)n1 [dasatinib]
How it was run: as §1

[14] = compound: Cc1ncc(-c2ccnc(Nc3ccc(S(C)(=O)=O)cc3)n2)n1C(C)C
How it was run: as §1

[15] = compound: Cn1cc(-c2ccc3c(c2)CCN3C(=O)Cc2cccc(C(F)(F)F)c2)c2c(N)ncnc21
How it was run: as §1

[16] = compound: Cn1cc(CNCC2CCN(c3ncc(C(=O)NO)cn3)CC2)c2ccccc21 [quisinostat]
How it was run: as §1

[17] = compound: Cn1cncc1[C@@](N)(c1ccc(Cl)cc1)c1ccc2c(c1)c(-c1cccc(Cl)c1)cc(=O)n2C [tipifarnib]
How it was run: as §1

[18] = compound: NC(=O)Nc1cc(-c2cccc(F)c2)sc1C(=O)N[C@H]1CCCNC1
How it was run: as §1

[19] = compound: NC(=O)c1cnc(N[C@@H]2CCCC[C@@H]2N)nc1Nc1cccc(-n2nccn2)c1
How it was run: as §1

[20] = compound: NC1(c2ccc(-c3nc4ccn5c(=O)[nH]nc5c4cc3-c3ccccc3)cc2)CCC1
How it was run: as §1

Chain of UniProt P49754 (P49754 whole entry, looked up): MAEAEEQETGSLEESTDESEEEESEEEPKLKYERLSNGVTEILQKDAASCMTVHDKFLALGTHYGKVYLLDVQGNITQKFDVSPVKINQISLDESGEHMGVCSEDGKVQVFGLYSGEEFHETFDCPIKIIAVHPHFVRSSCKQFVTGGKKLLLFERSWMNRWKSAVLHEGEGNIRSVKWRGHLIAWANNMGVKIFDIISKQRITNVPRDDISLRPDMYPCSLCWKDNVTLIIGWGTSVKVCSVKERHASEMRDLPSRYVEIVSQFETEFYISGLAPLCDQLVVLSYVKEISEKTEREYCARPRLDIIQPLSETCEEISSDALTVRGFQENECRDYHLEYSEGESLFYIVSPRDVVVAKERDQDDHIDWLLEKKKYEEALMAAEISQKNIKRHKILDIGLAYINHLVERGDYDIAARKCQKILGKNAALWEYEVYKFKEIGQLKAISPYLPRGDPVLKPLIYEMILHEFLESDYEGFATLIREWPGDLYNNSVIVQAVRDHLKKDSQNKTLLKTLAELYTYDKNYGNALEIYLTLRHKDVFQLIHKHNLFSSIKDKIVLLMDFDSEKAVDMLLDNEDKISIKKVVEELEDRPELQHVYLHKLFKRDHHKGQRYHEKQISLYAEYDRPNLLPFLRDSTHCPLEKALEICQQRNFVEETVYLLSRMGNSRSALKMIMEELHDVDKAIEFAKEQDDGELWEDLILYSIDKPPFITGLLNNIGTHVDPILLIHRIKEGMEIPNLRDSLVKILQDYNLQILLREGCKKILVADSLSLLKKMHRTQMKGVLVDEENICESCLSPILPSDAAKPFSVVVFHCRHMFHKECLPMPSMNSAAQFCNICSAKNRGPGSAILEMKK
Chain of UniProt Q99986 (Q99986 whole entry, looked up): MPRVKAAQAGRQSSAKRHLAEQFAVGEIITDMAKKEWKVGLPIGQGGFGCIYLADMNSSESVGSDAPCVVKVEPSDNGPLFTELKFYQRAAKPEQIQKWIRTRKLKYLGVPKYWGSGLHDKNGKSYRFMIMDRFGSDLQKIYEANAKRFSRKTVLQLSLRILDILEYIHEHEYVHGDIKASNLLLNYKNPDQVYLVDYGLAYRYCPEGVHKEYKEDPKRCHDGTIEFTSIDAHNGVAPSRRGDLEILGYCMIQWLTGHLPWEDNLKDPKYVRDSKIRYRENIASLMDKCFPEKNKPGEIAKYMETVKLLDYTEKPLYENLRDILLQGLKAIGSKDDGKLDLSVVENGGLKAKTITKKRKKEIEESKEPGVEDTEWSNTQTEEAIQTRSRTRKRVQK
Chain of UniProt Q9NQW7 (Q9NQW7 whole entry, looked up): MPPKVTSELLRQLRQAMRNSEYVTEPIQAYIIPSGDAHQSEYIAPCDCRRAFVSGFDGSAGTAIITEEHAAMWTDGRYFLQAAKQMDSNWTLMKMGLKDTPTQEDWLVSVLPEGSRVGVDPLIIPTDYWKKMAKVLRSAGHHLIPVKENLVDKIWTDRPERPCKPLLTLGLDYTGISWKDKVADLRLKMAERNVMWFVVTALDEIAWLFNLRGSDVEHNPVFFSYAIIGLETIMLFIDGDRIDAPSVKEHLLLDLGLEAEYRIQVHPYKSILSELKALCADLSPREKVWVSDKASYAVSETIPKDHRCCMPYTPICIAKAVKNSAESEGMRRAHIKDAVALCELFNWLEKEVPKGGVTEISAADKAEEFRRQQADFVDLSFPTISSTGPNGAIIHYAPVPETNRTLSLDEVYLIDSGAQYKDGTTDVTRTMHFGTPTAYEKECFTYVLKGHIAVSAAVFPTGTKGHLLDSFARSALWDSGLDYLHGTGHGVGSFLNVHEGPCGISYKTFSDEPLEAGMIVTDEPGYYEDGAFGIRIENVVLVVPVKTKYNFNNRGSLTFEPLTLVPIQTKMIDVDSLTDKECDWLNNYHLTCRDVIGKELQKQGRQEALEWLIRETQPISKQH
Chain of UniProt P15498 (P15498 whole entry, looked up): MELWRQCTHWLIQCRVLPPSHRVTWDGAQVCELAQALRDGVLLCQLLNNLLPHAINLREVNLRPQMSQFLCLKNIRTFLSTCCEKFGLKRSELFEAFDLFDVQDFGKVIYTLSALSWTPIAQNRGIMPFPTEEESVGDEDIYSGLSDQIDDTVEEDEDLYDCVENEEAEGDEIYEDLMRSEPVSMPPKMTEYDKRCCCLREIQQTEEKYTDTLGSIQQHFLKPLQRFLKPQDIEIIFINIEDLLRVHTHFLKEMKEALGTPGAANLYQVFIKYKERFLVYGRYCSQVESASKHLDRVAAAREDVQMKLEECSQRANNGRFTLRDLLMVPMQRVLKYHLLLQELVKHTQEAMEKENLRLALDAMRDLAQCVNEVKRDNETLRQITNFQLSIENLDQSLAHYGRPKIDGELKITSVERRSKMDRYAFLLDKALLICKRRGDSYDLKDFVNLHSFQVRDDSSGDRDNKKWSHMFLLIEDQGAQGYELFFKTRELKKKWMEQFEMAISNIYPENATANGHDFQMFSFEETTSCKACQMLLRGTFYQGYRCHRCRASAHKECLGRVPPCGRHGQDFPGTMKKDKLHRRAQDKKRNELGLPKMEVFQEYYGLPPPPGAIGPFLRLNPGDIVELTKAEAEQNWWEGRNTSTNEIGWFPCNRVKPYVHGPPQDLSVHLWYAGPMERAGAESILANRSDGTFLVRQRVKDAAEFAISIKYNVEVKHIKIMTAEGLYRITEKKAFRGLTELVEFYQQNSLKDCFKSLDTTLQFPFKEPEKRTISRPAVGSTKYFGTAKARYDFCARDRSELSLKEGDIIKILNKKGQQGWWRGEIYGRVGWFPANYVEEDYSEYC
Chain of UniProt Q14694 (Q14694 whole entry, looked up): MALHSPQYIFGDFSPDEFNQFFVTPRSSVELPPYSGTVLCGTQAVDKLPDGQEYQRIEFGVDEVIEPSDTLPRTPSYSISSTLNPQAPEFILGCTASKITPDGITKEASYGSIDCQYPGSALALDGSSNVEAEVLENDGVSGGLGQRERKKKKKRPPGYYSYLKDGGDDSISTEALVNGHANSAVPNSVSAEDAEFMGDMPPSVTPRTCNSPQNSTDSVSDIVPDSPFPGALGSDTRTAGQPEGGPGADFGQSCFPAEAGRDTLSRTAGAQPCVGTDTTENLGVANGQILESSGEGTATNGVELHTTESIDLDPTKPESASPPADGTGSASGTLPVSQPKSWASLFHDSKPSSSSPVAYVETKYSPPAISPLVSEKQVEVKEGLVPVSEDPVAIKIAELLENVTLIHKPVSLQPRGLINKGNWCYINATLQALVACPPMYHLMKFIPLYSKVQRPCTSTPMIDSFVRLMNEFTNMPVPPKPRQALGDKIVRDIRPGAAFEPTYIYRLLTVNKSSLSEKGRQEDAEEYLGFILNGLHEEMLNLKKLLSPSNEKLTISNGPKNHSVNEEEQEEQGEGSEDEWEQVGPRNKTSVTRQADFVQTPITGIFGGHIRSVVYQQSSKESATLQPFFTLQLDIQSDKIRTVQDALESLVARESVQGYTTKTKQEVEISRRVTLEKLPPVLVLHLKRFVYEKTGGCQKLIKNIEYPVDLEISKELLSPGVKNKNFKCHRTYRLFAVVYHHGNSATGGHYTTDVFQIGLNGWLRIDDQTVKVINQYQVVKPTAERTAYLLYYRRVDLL
Chain of UniProt Q86UV5 (Q86UV5 whole entry, looked up): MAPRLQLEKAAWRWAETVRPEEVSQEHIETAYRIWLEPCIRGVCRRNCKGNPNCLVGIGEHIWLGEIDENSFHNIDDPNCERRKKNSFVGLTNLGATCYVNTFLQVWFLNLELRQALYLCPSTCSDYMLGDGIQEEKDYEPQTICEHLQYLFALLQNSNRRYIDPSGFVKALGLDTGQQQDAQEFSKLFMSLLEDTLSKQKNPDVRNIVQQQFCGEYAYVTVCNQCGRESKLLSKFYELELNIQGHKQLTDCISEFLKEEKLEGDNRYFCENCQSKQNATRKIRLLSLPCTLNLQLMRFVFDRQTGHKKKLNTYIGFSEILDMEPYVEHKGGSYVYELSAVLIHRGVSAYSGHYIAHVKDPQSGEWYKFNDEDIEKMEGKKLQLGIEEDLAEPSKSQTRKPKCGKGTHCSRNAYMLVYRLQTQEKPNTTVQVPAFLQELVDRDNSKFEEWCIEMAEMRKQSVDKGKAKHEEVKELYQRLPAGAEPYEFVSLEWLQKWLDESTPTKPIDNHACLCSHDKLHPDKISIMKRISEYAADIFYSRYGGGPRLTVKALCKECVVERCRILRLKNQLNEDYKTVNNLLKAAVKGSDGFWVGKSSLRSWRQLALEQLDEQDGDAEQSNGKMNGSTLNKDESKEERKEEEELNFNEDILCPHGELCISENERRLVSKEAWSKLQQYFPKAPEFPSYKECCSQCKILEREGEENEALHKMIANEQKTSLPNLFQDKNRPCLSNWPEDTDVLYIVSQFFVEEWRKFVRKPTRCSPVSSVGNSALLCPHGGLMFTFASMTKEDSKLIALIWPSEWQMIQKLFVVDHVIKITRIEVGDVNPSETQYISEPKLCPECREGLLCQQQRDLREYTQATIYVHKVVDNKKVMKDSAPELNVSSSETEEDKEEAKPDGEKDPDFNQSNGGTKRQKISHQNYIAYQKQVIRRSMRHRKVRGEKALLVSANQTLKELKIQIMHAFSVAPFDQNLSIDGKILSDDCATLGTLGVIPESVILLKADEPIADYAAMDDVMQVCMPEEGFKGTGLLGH
Chain of UniProt P63027 (P63027 whole entry, looked up): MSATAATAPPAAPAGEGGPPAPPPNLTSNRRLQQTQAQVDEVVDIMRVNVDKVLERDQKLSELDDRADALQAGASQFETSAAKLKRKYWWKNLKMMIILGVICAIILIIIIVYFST
Chain of UniProt Q9BQA1 (Q9BQA1 whole entry, looked up): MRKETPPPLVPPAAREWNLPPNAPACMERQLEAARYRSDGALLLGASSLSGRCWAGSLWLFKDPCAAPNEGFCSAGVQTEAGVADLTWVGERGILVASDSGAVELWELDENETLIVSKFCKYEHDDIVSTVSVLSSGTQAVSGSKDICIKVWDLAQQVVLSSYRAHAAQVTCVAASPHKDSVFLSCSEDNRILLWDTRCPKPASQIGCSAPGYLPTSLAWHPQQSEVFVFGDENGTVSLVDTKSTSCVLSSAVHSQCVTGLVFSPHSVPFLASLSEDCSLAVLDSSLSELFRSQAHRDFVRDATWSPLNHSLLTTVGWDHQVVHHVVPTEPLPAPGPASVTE

Target | log2 fold change [1] | log2 fold change [2] | log2 fold change [3] | log2 fold change [4] | log2 fold change [5] | log2 fold change [6] | log2 fold change [7] | log2 fold change [8] | log2 fold change [9] | log2 fold change [10] | log2 fold change [11] | log2 fold change [12] | log2 fold change [13] | log2 fold change [14] | log2 fold change [15] | log2 fold change [16] | log2 fold change [17] | log2 fold change [18] | log2 fold change [19] | log2 fold change [20]
USP10 isoform 2 (UniProt Q14694) | -0.01 | -0.015 | -0.03 | -0.024 | 0.009 | -0.046 | -0.014 | -0.016 | -0.014 | 0.028 | -0.022 | 0.013 | -0.058 | 0.013 | -0.013 | -0.081 | -0.007 | 0.034 | -0.011 | -0.012
WDR91 (UniProt A4D1P6) | -0.003 | -0.012 | -0.009 | -0.001 | 0.002 | 0.048 | 0 | 0.038 | -0.05 | 0.052 | -0.051 | -0.025 | -0.039 | -0.01 | 0.056 | 0.005 | 0.014 | -0.009 | -0.004 | 0.011
ZMYM1 (UniProt Q5SVZ6) | 0.101 | -0.037 | -0.008 | -0.25 (active) | -0.04 | 0.226 | -0.021 | 0 | -0.097 | 0.284 (active) | 0.023 | -0.036 | 0.006 | -0.019 | 0.007 | -0.08 | -0.012 | 0.03 | 0.003 | 0.028
USP48 (UniProt Q86UV5) | -0.05 | 0.037 | 0.13 | -0.577 (active) | -0.022 | 0.068 | 0.035 | -0.181 | -0.134 | 0.182 | -0.016 | -0.045 | -0.016 | -0.032 | 0.005 | 0.19 | 0.033 | -0.077 | 0.005 | -0.012
YME1L1 (UniProt Q96TA2) | -0.025 | -0.034 | -0.073 | 0.01 | -0.017 | -0.112 | 0.048 | -0.023 | -0.024 | 0.055 | 0.011 | -0.06 | 0 | 0.026 | -0.044 | -0.045 | -0.019 | 0.016 | 0.06 | -0.059
XPNPEP1 isoform 3 (UniProt Q9NQW7) | -0.017 | -0.02 | -0.008 | 0.001 | 0.049 | 0.002 | -0.024 | -0.003 | -0.021 | 0.018 | 0.022 | 0.016 | -0.049 | -0.004 | 0.014 | 0.024 | 0.011 | 0.007 | -0.005 | -0.023
ZZEF1 (UniProt O43149) | -0.023 | -0.024 | -0.092 | -0.113 | 0.028 | 0.038 | -0.011 | 0.029 | -0.083 | 0.123 | -0.022 | 0 | -0.018 | 0.015 | -0.006 | -0.07 | 0.007 | 0.008 | 0.021 | -0.03
VCPIP1 (UniProt Q96JH7) | -0.061 | -0.053 | -0.052 | -0.059 | -0.002 | -0.038 | -0.028 | 0.025 | -0.043 | 0.1 | -0.006 | 0.044 | -0.045 | -0.025 | 0.016 | -0.046 | 0.011 | 0.031 | 0.029 | -0.059
YTHDC2 (UniProt Q9H6S0) | -0.029 | -0.007 | -0.042 | 0.023 | 0.032 | -0.013 | -0.03 | 0.007 | -0.022 | -0.066 | 0.006 | -0.001 | -0.043 | 0.03 | 0.03 | -0.046 | 0.022 | 0.06 | -0.007 | -0.054
VAV1 (UniProt P15498) | 0 | 0.012 | -0.059 | -0.057 | 0.071 | -0.02 | 0.011 | -0.044 | -0.087 | 0.066 | 0.022 | -0.031 | 0.007 | 0.009 | 0.04 | 0.022 | 0 | -0.018 | 0.007 | -0.054
WDR77 (UniProt Q9BQA1) | 0.012 | 0.016 | -0.027 | 0.014 | 0.119 | -0.037 | -0.005 | 0.008 | -0.024 | -0.047 | 0.056 | 0.028 | 0.093 | 0 | -0.013 | 0.014 | 0.048 | 0.006 | -0.008 | 0.039
VRK1 (UniProt Q99986) | -0.005 | 0.002 | -0.023 | 0.172 | 0.013 | -0.078 | -0.052 | -0.052 | -0.042 | -0.014 | -0.002 | 0 | -0.001 | 0.005 | 0.032 | -0.059 | -0.018 | 0.015 | 0.003 | -0.046
USP9X (UniProt Q93008) | -0.031 | -0.027 | -0.058 | -0.015 | -0.017 | -0.127 | 0.011 | 0.004 | -0.034 | 0.027 | -0.01 | 0 | -0.045 | 0.002 | 0 | -0.017 | -0.024 | 0.03 | 0.02 | -0.003
VAMP2 (UniProt P63027) | 0.045 | -0.05 | 0.105 | 0.062 | 0.051 | -0.057 | 0.074 | -0.083 | -0.002 | -0.147 | -0.034 | 0.034 | 0.002 | 0.066 | -0.009 | 0.262 | 0.041 | -0.027 | 0.019 | 0.067
VPS41 (UniProt P49754) | -0.018 | -0.046 | -0.011 | 0.079 | -0.021 | -0.093 | 0.047 | 0.023 | -0.021 | -0.05 | 0.034 | 0.014 | -0.038 | 0.001 | 0.057 | -0.048 | -0.029 | 0.029 | 0.001 | -0.009
USP48 isoform 8 (UniProt Q86UV5) | -0.01 | -0.001 | -0.022 | -0.006 | -0.001 | -0.044 | 0.008 | 0.024 | -0.027 | 0.034 | 0.018 | 0.008 | 0.001 | 0 | 0.015 | -0.04 | -0.011 | 0.008 | -0.001 | -0.024
